Reference: PubChem BioAssay AID1745847 (National Center for Advancing Translational Sciences (NCATS), 2022)
In all, about 2,100 compounds went through this assay and about 670 (32%) were called active. Another 50% or so got no clear call; they are omitted. The list shows a part of the results. A number with no mark means an inactive call. Calls follow the shape of the dose curve; as a rule, active = well fitted inhibition curve with a large enough effect; inconclusive = small, poorly fitted or top-dose-only effect; inactive = no such curve, though single readings can be large or run the other way.

Assay: CMV-Luciferase Counterscreen for Inhibitors of ATXN expression; also: nearly all actives have a fitted effect of over 55% in size
Conditions: HEK-293 CMV-luciferase reporter, luminescence, 24 h; series mostly up to 57.5 µM; activity change, negative = inhibition: at the top concentration
Excerpt: PI: Daniel Scoles Ph.D. University of Utah School of Medicine, Salt Lake City, Utah MLPCN Grant: NS073009 Spinocerebellar ataxia type 2 (SCA2) is a multisystem neurodegenerative disease caused by a dominantly acting mutation leading to expansion of a polyQ domain in the ataxin-2 protein (ATXN2). SCA2 patients develop progressive ataxia and later lose function in other neuronal systems. Prominent parkinsonian signs develop in some patients. Like many neurodegenerative disorders, no symptomatic or disease-modifying treatments are known. The primary objective of the proposed research is to identify compounds inhibiting ATXN2 expression and to test them for efficacy in SCA2 mouse models. We have developed a cell-based assay paired with an in vivo mouse model using identical luciferase expression constructs. This approach takes advantage of an ATXN2-luciferase transgene, with the luciferase gene flanked by the upstream and downstream portions of the ATXN2 gene. Here we describe a 5-7 dose quantitative high thoroughput screen (qHTS) for compounds lowering ATXN2 expression. We screened the NIH Molecular Libraries Small Molecule Repository (MLSMR) and NCGC's mechanistically annotated (MIPE) and drug repurposing (NPC) collections of compounds for lowering expression of an ATXN2-luciferase reporter in HEK-293 cells. The assay is a multiplexed cell viability assay to ensure target reduction in the absence of cytotoxicity. Secondary qHTS assays included a CMV-luciferase reporter expressed in HEK-293 cells as well as a biochemical assay using recombinant luciferase to detect inhibitors of the reporter enzyme. Compounds that inhibit ATXN2 expression but is not cytotoxic were selected for confirmatory and secondary screens.
PROTOCOL TABLE (as described by Inglese J, Shamu CE and Guy RK. 2007) SEQUENCE No. (e.g., 1, 2, 3, etc.); PARAMETER (e.g., Cells, Incubation, Reagent, etc.); VALUE; DESCRIPTION. 1; Cells; 4 uL; white, solid bottom, 1536-well Greiner assay plate. 2; Incubation; 2 hr; 37 degree C in 5% humidified CO2. 3; Compounds; 23 nL; Kalypsis pintool (Wako USA) equipped with a 1536-well pin head. 4; Incubation; 24 hr; 37 degree C in 5% humidfified CO2. 5; Reagent; 1 uL; Gly-Phe-7-Amino-4-trifluoromethylcoumarin. 6; Incubation; 30 min; 37 degree C in 5% humidfified CO2. 7; Detection; Fluorescence; Viewlux plate reader (PerkinElmer). 8; Reagent; 3 uL; SteadyGlo luciferase solution (Promega). 9; Incubation; 5 min; room temperature. 10; Detection; Luminescence; ViewLux plate reader (PerkinElmer). NOTES (numbers refer to Sequence numbers above) 1. HEK-293 cells expressing CMV-luciferase reporter (designated as SC cells) were suspended in phenol-red free DMEM and dispensed in assay plates using a Multidrop Combi dispenser (Thermo Fisher Scientific). 2. Assay plates were incubated. Evaporation was prevented by covering assay plates with metal lids containing holes to allow gas diffusion. 3. Compounds were added in a dose response manner with the final concentrations of 57, 11.4, 2.28, 0.46, 0.091, 0.018, 0.0037 uM. Vehicle-only plates, with DMSO being pin-transferred to columns 5-48, were inserted uniformly at the beginning and the end of each library to monitor and record any shifts in assay performance. 5. 125 uM Gly-Phe-7-Amino-4-trifluoromethylcoumarin (MP Biomedicals) working concentration was used at a final concentration of 25 uM. 7. To assess cell viability; the assay plates were read using the ViewLux high-throughput CCD imager (PerkinElmer), wherein single end-point fluorescence measurement was acquired (excitation 405/10; emission 540/25 nm). 8. Detection reagent SteadyGlo Luciferase (Promega) was added to the assay plate. 10. Luminescence is then measured on the ViewLux imager equipped with a clear emission filter using a 2 sec exposure. […]
% is scaled to controls: 0 for no effect and ±100 for the full control effect; potency is read from the fitted curve at half-maximal effect.

Compound	Potency	activity change, negative = inhibition
O=S(=O)(c1ccc(Cl)cc1)N1CCN(Cc2ccc(O)c3ncccc23)CC1	8.91 µM (active)	
Cc1ccc(NC(=O)CSc2ccc(Br)cc2)cc1S(=O)(=O)N1CCOCC1	22.4 µM (active)	
COc1cc(/C=C/c2ccc3cccc(O)c3n2)cc(OC)c1OC		16.4%
COc1cccc(C=NNC(=O)c2ccncc2)c1O	15.8 µM (active)	
CCC(=O)NC(c1ccc(OC)c(OC)c1)c1cc(Cl)c2cccnc2c1O (centres undefined)	1.41 µM (active)	
O=C(CSc1nnc(-c2ccc(Br)cc2)o1)Nc1cccc(C(=O)O)c1	4.47 µM (active)	
Cn1c(-[n+]2c(-c3ccccc3)cc(-c3ccccc3)cc2-c2ccccc2)nc2c([N+](=O)[O-])cccc21		0.1% [at 11.4 µM]
O=C(c1ccc(Cn2c(=S)[nH]c3ccccc3c2=O)cc1)N1CCN(c2ccccn2)CC1	3.16 µM (active)	
Cc1cc(C2=NNC(=NC3CC3)SC2)c(C)n1-c1ccccc1F	0.631 µM (active)	
N=c1c2c(n(Cc3ccc(Cl)cc3)c3c1CCC3)CCC2	0.708 µM (active)	
COc1cccc(/C=C2/SC(=S)N(CCCC(=O)Nc3ccc(O)cc3)C2=O)c1	3.16 µM (active)	
CCn1c2ccccc2c2cc(NC(=O)COC(=O)Cc3cn4ccsc4n3)ccc21		33.4% [at 11.4 µM]
CCOc1ccccc1NC(=O)N1CCC(c2nc3ccccc3[nH]2)CC1		28.9% [at 11.4 µM]
O=C(N/N=C/c1cc(Br)ccc1OC(=O)c1ccc(Br)cc1)c1ccncc1	3.98 µM (active)	
COc1ccccc1N1C(=O)N(C(C)=O)C2C1Nc1ccccc1N2C (centres undefined)		-19.7%
COc1cccc(/C=N/NC(=O)c2ccc(-c3ccccc3)cc2)c1O	2 µM (active)	
CCCN(CCC)S(=O)(=O)c1ccc(C(=O)Nc2nnc(-c3cc(OC)cc(OC)c3)o2)cc1	0.794 µM (active)	
CCN1CCN(c2ccc(S(=O)(=O)N3CCCCC3)cc2NC(=O)/C=C/c2ccc([N+](=O)[O-])cc2)CC1		-17.9% [at 11.4 µM]
CCn1c2ccccc2c2cc(NC(=O)COC(=O)c3ccccc3F)ccc21		9.52% [at 11.4 µM]
O=C(N/N=C/c1cc(Cl)ccc1O)c1ccccc1Br	8.91 µM (active)	
COc1ccc(Cc2nnc(N/N=C/c3ccc(O)cc3)[nH]c2=O)cc1OC	0.891 µM (active)	
COc1cccc(CN(C)C(=O)c2ccc(OCC(=O)Nc3cccc(C(F)(F)F)c3)c(OC)c2)c1	7.08 µM (active)	

Compound	Potency	activity change, negative = inhibition
Cc1ccc(-n2c(-c3ccccc3)c[n+]3c2CCc2ccccc2-3)c(C)c1	0.794 µM (active)	
CCOC(=O)C(=CNc1ccc2c(c1)nnn2-c1ccc(Cl)cc1)C(=O)OCC		7.31%
Oc1c(C(Nc2ccccn2)c2ccccn2)ccc2cccnc12 (centres undefined)	2.82 µM (active)	
N/C(=C\C(=O)c1cc(Cl)ccc1O)C(Cl)(Cl)Cl		21.6% [at 11.4 µM]
Cc1ccc(CN2CCC(c3cc(-c4ccc(Cl)cc4)n[nH]3)CC2)cc1	22.4 µM (active)	
COc1ccc(OC)c(C(=O)/C=C/c2ccccc2C(F)(F)F)c1		-8.72% [at 11.4 µM]
COc1cccc(/C=N/NC(=O)CSc2ccccc2C)c1O	7.08 µM (active)	
Cc1c(C(=O)N/N=C/c2c(O)ccc3ccccc23)nnn1-c1nonc1N	0.282 µM (active)	
Cn1c(=O)c2c(nc(SCCN3CCOCC3)n2Cc2cccc3ccccc23)n(C)c1=O		-18.8% [at 11.4 µM]
Cc1cc(Nc2cccc([N+](=O)[O-])c2)n2c(nc3ccccc32)c1C#N	1.26 µM (active)	
COCCCn1c(-c2ccc(S(=O)(=O)N3CCOCC3)cc2)csc1=Nc1ccccc1	3.98 µM (active)	
O=C(C1CCCCC1)N1CCN(c2ccnc3cc(Cl)ccc23)CC1	5.01 µM (active)	
O=C(CCSc1nc2ccccc2s1)N/N=C/c1c(O)ccc2ccccc12	7.94 µM (active)	
COCCCNCCCOc1ccc(Cl)cc1C(C)(C)C	22.4 µM (active)	
COc1ccc(CC2C(=O)NC(C)C(=O)N(C)C3Cc4ccc(cc4)Oc4cc(ccc4O)CC(C(=O)NC(C)C(=O)NC(C)C(=O)N2C)N(C)C3=O)cc1 (centres undefined)	0.891 µM (active)	
COc1ccc(C(=O)N/N=C/c2cc(Br)ccc2O)cc1OC	2.51 µM (active)	
Cc1ccsc1/C=C/C1=Cc2c(sc(NC(=O)CSc3n[nH]c(N)n3)c2C#N)C(C)(C)C1		-26.7%
Cc1ccn2c(Nc3ccccc3C)c(-c3ccccn3)nc2c1	5.01 µM (active)	
O=C(Nc1ccc2c(c1)CCC2)C1CCN(c2c3c(nc4ncnn24)CCC3)CC1	7.08 µM (active)	
COc1cc(C(=O)N/N=C(\c2ccccc2)c2ccccn2)cc(OC)c1OC	0.398 µM (active)	
Cc1cccc(N=C2NN=C(c3c(C)[nH]c4ccccc34)CS2)c1	12.6 µM (active)	
CCOC(=O)C1CCN(c2ncnc3c2cnn3-c2ccc(Cl)cc2)CC1	2.24 µM (active)	
